Consider 40 sequences from the supplement of paper PMC6555819.

One experiment concerns RXRa homodimer (NR concentration 180 nM). The experiment in a line: PBM binding z-score (relative to random genomic background probes); higher = stronger binding; sequences stand for … in GC…GCGATTGACAGCGTAGAATGAAGG
An outline of the steps:
(§1)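 Probes were double-stranded and carried 34-nt variable regions with direct-repeat seeds, single-nucleotide variants, half-site ablations and random human genomic background sequences, printed on custom Agilent 4×180K protein-binding microarrays. Arrays were incubated 1 h with ligand-free nuclear receptor dimers in PBS pH 7.4, 2% milk, 0.02% Triton X-100, 1 mM DTT, 0.2 mg/mL BSA and 0.4 mg/ml salmon testes DNA. Antibodies against each partner (one per run) detected binding, and scanned fluorescence was regression-normalized. Binding z-scores use the random background probes as reference.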
Sequence CGAACTAGGTCAGAACAGGACGGTGAAGGATGAT yielded a PBM binding z-score of 1.14.

As to CCTATTAGTTGACCAAAAGGGCAACCGAAGCTCG, the PBM binding z-score came out at 1.09.

For the sequence ATATGTAGGTTACATCCGGGTCATTCCGGCTATG, the PBM binding z-score is 2.92.

With CCTACTGGGCCAAGATCATTGATCAGTCAAAGCA, the PBM binding z-score is -0.589.

Take TCATATAGGTAAAGGTAAAAGTCGAACGATATGA: the PBM binding z-score was determined as 1.11.

ACAGACAGGTGATGACGGTAACTCAGGCTATCAT displayed a PBM binding z-score of 0.15.

Take ATCTCTATGTAAAGATAGTTCAGTGAATGCAAAT: the PBM binding z-score was determined as 0.467.

As to CGAACTTGGTCAGAACAGGACAGTGAAGGATGAT, the PBM binding z-score is 0.172.

CCTACTGGGCCATTCAGAGCTCATTGATCATATG came in with a PBM binding z-score of -0.591.

The sequence TCATGTAGATCAATAGAGGTTAAGAAAGTGCGCT yielded a PBM binding z-score of 1.28.

Consider TGGCAAAGTTCAAAGGTAACGTAAGTATCCACAC, for which the PBM binding z-score came out at 7.78.

As for GGAACAAGGGCAAAGTTGATAGCATCTGTCGACG, the PBM binding z-score came out at 1.27.

On to GATACAGGGTCCAGGCCAGAGTACGCGTATTGAT, for which the PBM binding z-score was 0.291.

With GGAACGAGGGCATTCGAGCTGATAGCATGGCGAT, the PBM binding z-score is 0.444.

In turn, CGAACTAGGTCAGAACAGGACAGCGAAGGATGAT displayed a PBM binding z-score of 1.39.

In turn, GCTTACGGGTCAAAGGTTATAGCATGAATAGAAT came in with a PBM binding z-score of 9.18.

TGATATAGGTAAATGCTAGGTGAAAGTCCGATCT had a PBM binding z-score of 0.453.

With CCGAATGGGGCATAAGGTTACCATAAGCCAGCCC, the PBM binding z-score was found to be 1.49.

In turn, CCTGGGAGGACAACAGGAGGTCAGAGCTGCCAGA returned a PBM binding z-score of 2.29.

In turn, TCACATAGGTAATACAGGTGAAAGTCGGCATCTA returned a PBM binding z-score of 1.14.

CCTCGGAGGACAGAAGGTCAGAGTTGTCCGCTTT: the PBM binding z-score stood at 1.73.

With ATCTCTAGGTAAAGTTCGGTGAAAGATCGATAGA, the PBM binding z-score was determined as 0.31.

On to CCGACTGTGGCAGAAAGGTTACCATACCATCCGG, for which the PBM binding z-score came to 1.47.

Consider TCTAGTTGGTCAAAGGACACACACTCGAAATGCG, for which the PBM binding z-score turned out to be 1.12.

AATACAGGGTCACTAGGCTAGAGTAGGTACGAAT returned a PBM binding z-score of 5.52.

In the case of TGTGCTAGGTCAGTTGGTCAGCTAACGAGCTGCC, the PBM binding z-score worked out at 0.793.

Take ATATGTAGGTTATCGGGTCATCCAGTTTGCGCAT: the PBM binding z-score is 3.78.

In the case of CCTAGTTGGTCAGGAGGTCTCACACCGGATATGA, the PBM binding z-score amounted to 0.298.

TCTTGTAGATCAATATAGGTTAAGAAAGTGCGCT gave a PBM binding z-score of 0.962.

GTACCAAGGTGAATAGGCCGTTGATGAGTAGGCG returned a PBM binding z-score of 0.633.

As to TCTGCTAGGGCAGTTGGTCAGCTAACGAGCTGCC, the PBM binding z-score was -0.74.

AGTCAAAATTCATCTAGGTAACGTAAGATATGCT came in with a PBM binding z-score of -0.00435.

CCAGACAGGTGAGAAGGTTACTCAGCCTCGATTA gave a PBM binding z-score of 1.

In the case of AGTCAAAGTTCAGGACGAGGTAACATAAAGCACG, the PBM binding z-score amounted to 3.25.

Sequence TGAATGAGGTTAAAGATCAGGGACCGTGGCGTCG came in with a PBM binding z-score of 3.61.

On to CAAAGTAGGTCAAAGGTCAAAGTCGAGCCAACCA, for which the PBM binding z-score was 10.4.

In the case of CCTTACGGGTCACTCCAGGTTATGGCATCGGAGT, the PBM binding z-score was found to be 4.22.

Consider GCTTACGGGACAAAGGTTATAGCATGAATAGAAT, for which the PBM binding z-score is 2.36.

The sequence ACTATTAGTTGAGACGAGGGCAATCGATAGGTTG returned a PBM binding z-score of 0.517.

In the case of CTCGAAAGGTCCTGCTCAGGTGAGTATACCAAAC, the PBM binding z-score stood at 0.666.

The subject of a further experiment is THRa:RXRa (NR concentration 90 nM, RXRa partner concentration 90 nM). The experiment is described as above. In outline: as §1
CGAACTAGGTCAGAACAGGACGGTGAAGGATGAT: the PBM binding z-score was determined as 2.43.

The sequence CCTATTAGTTGACCAAAAGGGCAACCGAAGCTCG returned a PBM binding z-score of 0.99.

Consider ATATGTAGGTTACATCCGGGTCATTCCGGCTATG, for which the PBM binding z-score came out at 3.61.

In turn, CCTACTGGGCCAAGATCATTGATCAGTCAAAGCA came in with a PBM binding z-score of -0.314.

Turning to TCATATAGGTAAAGGTAAAAGTCGAACGATATGA, the PBM binding z-score amounted to 0.531.

In turn, ACAGACAGGTGATGACGGTAACTCAGGCTATCAT displayed a PBM binding z-score of 0.339.

As to ATCTCTATGTAAAGATAGTTCAGTGAATGCAAAT, the PBM binding z-score stood at 0.271.

Take CGAACTTGGTCAGAACAGGACAGTGAAGGATGAT: the PBM binding z-score is 1.09.

On to CCTACTGGGCCATTCAGAGCTCATTGATCATATG, for which the PBM binding z-score is -0.578.

For the sequence TCATGTAGATCAATAGAGGTTAAGAAAGTGCGCT, the PBM binding z-score amounted to 2.31.

In turn, TGGCAAAGTTCAAAGGTAACGTAAGTATCCACAC yielded a PBM binding z-score of 3.41.

Take GGAACAAGGGCAAAGTTGATAGCATCTGTCGACG: the PBM binding z-score came to 0.979.

GATACAGGGTCCAGGCCAGAGTACGCGTATTGAT yielded a PBM binding z-score of -0.105.

Regarding GGAACGAGGGCATTCGAGCTGATAGCATGGCGAT, the PBM binding z-score was 0.7.

Sequence CGAACTAGGTCAGAACAGGACAGCGAAGGATGAT registered a PBM binding z-score of 3.82.

For the sequence GCTTACGGGTCAAAGGTTATAGCATGAATAGAAT, the PBM binding z-score stood at 4.02.

With TGATATAGGTAAATGCTAGGTGAAAGTCCGATCT, the PBM binding z-score came out at 1.18.

CCGAATGGGGCATAAGGTTACCATAAGCCAGCCC returned a PBM binding z-score of 2.1.

As for CCTGGGAGGACAACAGGAGGTCAGAGCTGCCAGA, the PBM binding z-score amounted to 3.05.

TCACATAGGTAATACAGGTGAAAGTCGGCATCTA came in with a PBM binding z-score of 0.928.

CCTCGGAGGACAGAAGGTCAGAGTTGTCCGCTTT returned a PBM binding z-score of 2.08.

Sequence ATCTCTAGGTAAAGTTCGGTGAAAGATCGATAGA displayed a PBM binding z-score of 1.1.

In turn, CCGACTGTGGCAGAAAGGTTACCATACCATCCGG had a PBM binding z-score of 0.958.

The sequence TCTAGTTGGTCAAAGGACACACACTCGAAATGCG showed a PBM binding z-score of 1.59.

The sequence AATACAGGGTCACTAGGCTAGAGTAGGTACGAAT came in with a PBM binding z-score of 3.35.

Regarding TGTGCTAGGTCAGTTGGTCAGCTAACGAGCTGCC, the PBM binding z-score is 1.14.

For the sequence ATATGTAGGTTATCGGGTCATCCAGTTTGCGCAT, the PBM binding z-score is 3.68.

CCTAGTTGGTCAGGAGGTCTCACACCGGATATGA came in with a PBM binding z-score of 0.191.

With TCTTGTAGATCAATATAGGTTAAGAAAGTGCGCT, the PBM binding z-score was 1.03.

Consider GTACCAAGGTGAATAGGCCGTTGATGAGTAGGCG, for which the PBM binding z-score is 1.16.

With TCTGCTAGGGCAGTTGGTCAGCTAACGAGCTGCC, the PBM binding z-score is -0.754.

As for AGTCAAAATTCATCTAGGTAACGTAAGATATGCT, the PBM binding z-score stood at 0.538.

CCAGACAGGTGAGAAGGTTACTCAGCCTCGATTA registered a PBM binding z-score of 0.657.

In turn, AGTCAAAGTTCAGGACGAGGTAACATAAAGCACG returned a PBM binding z-score of 3.73.

Sequence TGAATGAGGTTAAAGATCAGGGACCGTGGCGTCG returned a PBM binding z-score of 2.39.

As for CAAAGTAGGTCAAAGGTCAAAGTCGAGCCAACCA, the PBM binding z-score was 4.54.

In the case of CCTTACGGGTCACTCCAGGTTATGGCATCGGAGT, the PBM binding z-score worked out at 5.16.

Consider GCTTACGGGACAAAGGTTATAGCATGAATAGAAT, for which the PBM binding z-score was 1.55.

ACTATTAGTTGAGACGAGGGCAATCGATAGGTTG: the PBM binding z-score came out at 2.22.

In turn, CTCGAAAGGTCCTGCTCAGGTGAGTATACCAAAC displayed a PBM binding z-score of 2.11.
